Inconclusive results are not listed. Activity calls are given as the source filed them. Unless noted, the call rests on the fitted dose curve; in most records, active means well fitted curve in the direction sought with a large enough effect; inconclusive means small, poorly fitted or top-dose-only effect, or another doubt; inactive means no such curve, though single readings can be large; an effect the other way counts as inactive or inconclusive.

We go through 8 compounds from PubChem BioAssay (NCATS).

Assay [1] concerns the target Ubiquitin carboxyl-terminal hydrolase 2 (Homo sapiens) (UniProt O75604). The assay is described as follows: qHTS Validation Assay for Inhibitors of Ubiquitin-specific Protease USP2a Using CHOP2 as the Reporter (AID 463106). The procedure, abridged: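 USP2 core (10 nM final) was preincubated with compound 30 min at RT in pH 8.0 Tris/CaCl2/beta-ME/CHAPS buffer. Ub-CHOP2 and reporter substrate (25 nM final each) were then added, with fluorescence (Ex 485/Em 531) read after 60 min. Data were normalized to NEM full inhibition and fitted to concentration-response curves.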
Background: In qHTS, concentration-response curves come from the screen itself.

Assay [2] has as its target DNA polymerase III PolC-type (Bacillus subtilis (strain 168)) (UniProt P13267). The assay is described as follows: qHTS Validation Assay for the Inhibitors of DNA Replication in Gram-Positive Bacteria (AID 485295).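 Further: reconstituted holoenzyme with PolC plus beta clamp SSB and primase; PicoGreen fluorescence of double-stranded DNA made on primed circular M13 template; series mostly up to about 57 µM.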 The procedure, abridged:
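Primed replication of single-stranded M13Gori by a four-protein B. subtilis holoenzyme is measured at room temperature. Double-stranded product is quantified by PicoGreen fluorescence after an EDTA stop; inhibition is scaled between DMSO and EDTA controls.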

Assay [3] concerns the target Tumor susceptibility gene 101 protein (Homo sapiens) (UniProt Q99816). The assay can be described thus: qHTS Validation Assay for Iinhibitors of HIV-1 Budding by Blocking the Interaction of PTAP/TSG101 (AID 485342; calls by dose curve). The procedure, abridged: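 Fluorescence anisotropy measured PTAP-Tsg101 interaction. Final concentrations were 10 uM protein domain and 50 nM labeled peptide, equilibrated 20 min at room temperature.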

Assay [4] in a line: qHTS Validation Assay to Find Inhibitors of Chronic Active B-Cell Receptor Signaling (AID 485345; active means well fitted curve in the direction sought with a large enough effect in the main read-out, with a control signal flat, not every such curve was filed as active). The procedure, abridged: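 TMD8 ABC-DLBCL cells stably carrying doxycycline-inducible IkappaBalpha–green luciferase fusion plus unfused red luciferase; compounds 46 uM to 3 nM, 4 h at 37C with doxycycline. Corrected green/red luminescence ratio normalized to 10 uM MG-132 and basal cell wells; curves fitted.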

Assay [5] deals with Beta-2 adrenergic receptor (Homo sapiens) (UniProt P07550). The assay can be described thus: qHTS validation assay of beta-arrestin-biased ligands of beta2-adrenergic receptor (AID 485366). The procedure, abridged: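 Luminescence from a tTA-responsive luciferase, induced when recombinant beta-arrestin is recruited to recombinant beta2-AR, served as the agonism signal. Cells were exposed to compound for 18 hr at 37 degrees C; titrations spanned up to 46 microM.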

Assay [6] addresses ATP-dependent 6-phosphofructokinase (Trypanosoma brucei brucei) (UniProt O15648). The assay can be described thus: qHTS Validation Assay to Find Inhibitors of T. brucei phosphofructokinase (AID 485368). The procedure, abridged: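 Activity was normalized between 1x (1.25 nM) PFK wells as no inhibition and enzyme-free wells as full inhibition, from luminescence after ADP-Glo detection of ADP made from 0.5 mM F6P and 0.1 mM ATP over 45 min.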

Assay [7] can be described thus: Quantitative high throughput screen for delayed death inhibitors of the malarial parasite plastid, 96 hour incubation (AID 488745). Further: series mostly up to about 29 µM; nearly all actives have a fitted effect of over 70% in size. In outline: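 Luciferase-expressing P. falciparum in erythrocytes (2% hematocrit, 0.1% parasitemia) incubated with compound for 96 h at 37 C, 5% CO2, in RPMI 1640 with 0.5% Albumax. Growth inhibition read as decreased luminescence.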

In assay [8] the target is Thioredoxin reductase 1, cytoplasmic (Rattus norvegicus) (UniProt O89049). The assay can be described thus: qHTS Assay for Substrates of Mammalian Selenoprotein Thioredoxin Reductase 1 (TrxR1) (AID 488772).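 Further: NADPH fluorescence in the first read after selenite addition and not the 8 min delta; series mostly up to about 57 µM; a drop in NADPH fluorescence below the no-compound background marks a TrxR1 substrate.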 In outline: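 Quantitative HTS in Tris-HCl buffer at pH 7.5 with EDTA and Tween-20, using rat TrxR1, 400 uM NADPH and 400 uM selenite (final). A fall in initial NADPH fluorescence relative to background marked substrate behaviour.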

Assay [9] shares this target. The assay is described as follows: qHTS Assay for Inhibitors of Mammalian Selenoprotein Thioredoxin Reductase 1 (TrxR1) (AID 488773).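 Further: drop in NADPH fluorescence over an 8 min run after selenite addition; series mostly up to about 57 µM; nearly all actives have a fitted effect of over 40% in size.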 Conditions: Potency: inhibition. The procedure, abridged:
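Steps: enzyme (90 nM) plus NADPH (400 uM final), 5 min at ~22 deg C; compound added, 15 min; selenite (400 uM final) added; fluorescence followed for 8 min. Concentration-response curves derived from the normalized delta values.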

Assay [10] has as its target Flap endonuclease 1 (Homo sapiens) (UniProt P39748). The assay is described as follows: qHTS Validation Assay for the Inhibitors of Human Flap endonuclease 1 (FEN1) (AID 488816). The procedure, abridged:
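Human FEN1 (10 nM) preincubated 15 min at room temperature with compounds, then flap DNA substrate added at 50 nM final. Fluorescence read at 0 and 15 min; concentration-response fitted with four-parameter Hill equation.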

Assay [11] concerns the target M-phase phosphoprotein 8 (Homo sapiens) (UniProt Q99549). The assay can be described thus: qHTS Validation Assay for Inhibitors for MPP8 Chromodomain Interactions with Methylated Histone Tails (AID 488949).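 Further: AlphaScreen signal from MPP8 chromodomain bound to biotinylated H3K9me3 peptide; top concentration of the series differs between compounds; nearly all actives have a fitted effect of over 55% in size.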 The procedure, abridged: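 Disruption of the preformed MPP8–trimethyl-H3K9 peptide complex (both 50 nM, 30 min, RT) is measured after 30 min compound exposure, using AlphaScreen proximity beads; aurintricarboxylic acid titration serves as plate control.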

The target of assay [12] is Methanococcus maripaludis chaperonin (MmCpn) (UniProt Q6LX38). The assay can be described thus: High-Throughput Screening for Modulators of Cytosolic Chaperonin Activity: MmCpn Primary Screen (AID 488978).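 Further: 50 nM MmCpn enzyme hydrolysing 30 µM ATP at 37 °C.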 The procedure, abridged: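 Measures ATPase turnover of the M. maripaludis chaperonin (50 nM final) against 30 uM ATP over 10 min at 37C, with compound added 5 min beforehand at room temperature. ADP is quantified by HTRF immunodetection.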

The target of assay [13] is Transient receptor potential cation channel subfamily V member 1 (Homo sapiens) (UniProt Q8NER1). The assay is described as follows: HTS Assay for Compounds that Act as Enhancers of the Vanilloid Receptor 1 (AID 488979). The procedure, abridged:
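TRPV1 cells loaded with Fluo-8 calcium dye; compound added and Ca2+ signal (ex 480/em 520 nm) followed 3 min, then capsaicin at EC20 added and read 2 more min to detect enhancement.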

Assay [14] concerns the target Thyrotropin receptor (Homo sapiens) (UniProt P16473). The assay can be described thus: qHTS Assay for Antagonists of the Thyroid Stimulating Hormone Receptor (AID 488980). Further: series mostly up to about 58 µM. In outline:
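Cells expressing human TSHR (HEK293) are dispensed in HBSS/HEPES containing 70 uM RO 20-1724, compound is added, then TSH at EC80 (4 nM final). Antibody in lysis buffer follows, 30 minutes at room temperature before HTRF detection.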

Assay [15] concerns the target D(1A) dopamine receptor (Homo sapiens) (UniProt P21728). The assay can be described thus: HTS Assay for Allosteric Agonists of the Human D1 Dopamine Receptor: Primary Screen for Agonists (AID 488981). The procedure, abridged: (§1)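 Tetracycline-induced HEK293 Trex D1 cells with forced coupling to calcium, loaded with no-wash calcium dye; kinetic fluorescence read 180 s after compound addition for agonism, then a further 180 s after an EC20 dopamine challenge for potentiation.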

The target is the same in assay [16]. The assay is described as follows: HTS Assay for Allosteric Agonists of the Human D1 Dopamine Receptor: Primary Screen for Potentiators (AID 488982). In outline: as §1
The target is the same in assay [17]. The assay is described as follows: HTS Assay for Allosteric Agonists of the Human D1 Dopamine Receptor: Primary Screen for Antagonists (AID 488983).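 Further: calcium flux response to an EC80 dopamine challenge measured with no-wash dye; nearly all actives have a fitted effect of over 65% in size.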 The procedure, abridged: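 Tetracycline-induced HEK293 T-REx D1 line, force-coupled to calcium flux, read with no-wash calcium dye. Compound added after 10 s baseline, read 180 s for agonism, then EC80 dopamine added and read a further 180 s.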

Assay [18] has as its target Chromobox protein homolog 1 (Homo sapiens) (UniProt P83916). The assay is described as follows: qHTS Validation Assay for Inhibitors of HP1-beta Chromodomain Interactions with Methylated Histone Tails (AID 488953).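 Further: loss of AlphaScreen luminescence from HP1-beta binding biotinylated H3K9me3 peptide; series mostly up to about 110 µM; nearly all actives have a fitted effect of over 50% in size.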 The procedure, abridged: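 HP1-beta (50 nM) preformed 30 min with biotinylated H3(1-18)K9me3 peptide (50 nM) in PBS pH 7.4, 0.01% Tween-20. Compounds added for 30 min at room temperature. Complex disruption read by AlphaScreen with streptavidin donor/nickel chelate acceptor beads (10 ug/mL each).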

For assay [19], the target named is Tyrosyl-DNA phosphodiesterase 1 (Homo sapiens) (UniProt Q9NUW8). The assay can be described thus: Confirmation Assay for Inhibitors of Tyrosyl-DNA Phosphodiesterase (TDP1) (AID 489007). Further: potency means the concentration at half of the fitted maximal effect; nearly all actives have a fitted effect of over 40% in size. The note with it: recombinant human TDP1 enzymatic activity, dose-response. The procedure, abridged:
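Recombinant human Tdp1 (1 nM final), expressed in E. coli, preincubated 15 min with compound. Then 15 nM 5'-biotin/3'-phosphotyrosine-FITC DNA substrate added for 5 min at room temperature. AlphaScreen beads (10 ug/ml) added for 10 min; cleavage gives signal loss.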

Transient receptor potential cation channel subfamily V member 1 (Homo sapiens), sequence (Q8NER1 whole entry, looked up): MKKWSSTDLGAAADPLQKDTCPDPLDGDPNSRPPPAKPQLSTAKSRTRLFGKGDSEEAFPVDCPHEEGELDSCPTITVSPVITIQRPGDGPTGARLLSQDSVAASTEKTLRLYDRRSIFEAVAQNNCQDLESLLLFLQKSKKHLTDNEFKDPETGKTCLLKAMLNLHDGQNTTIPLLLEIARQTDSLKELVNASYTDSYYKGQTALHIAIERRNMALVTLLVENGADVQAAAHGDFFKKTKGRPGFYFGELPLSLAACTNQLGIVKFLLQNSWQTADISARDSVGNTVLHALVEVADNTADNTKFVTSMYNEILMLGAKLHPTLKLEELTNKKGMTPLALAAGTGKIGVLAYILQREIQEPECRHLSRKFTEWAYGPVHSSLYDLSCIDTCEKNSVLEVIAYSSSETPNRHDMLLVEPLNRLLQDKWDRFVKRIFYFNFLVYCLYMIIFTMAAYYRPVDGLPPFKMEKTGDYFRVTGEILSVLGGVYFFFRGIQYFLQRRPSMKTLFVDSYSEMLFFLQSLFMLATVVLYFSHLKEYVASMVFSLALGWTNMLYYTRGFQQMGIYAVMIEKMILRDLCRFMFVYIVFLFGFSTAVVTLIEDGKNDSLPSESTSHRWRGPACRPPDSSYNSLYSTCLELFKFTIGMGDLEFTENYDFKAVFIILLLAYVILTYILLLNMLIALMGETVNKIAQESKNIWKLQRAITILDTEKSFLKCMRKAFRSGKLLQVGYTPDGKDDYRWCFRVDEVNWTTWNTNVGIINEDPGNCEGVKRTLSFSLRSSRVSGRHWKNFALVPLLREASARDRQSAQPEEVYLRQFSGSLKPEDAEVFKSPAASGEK
Flap endonuclease 1 (Homo sapiens), sequence (P39748 whole entry, looked up): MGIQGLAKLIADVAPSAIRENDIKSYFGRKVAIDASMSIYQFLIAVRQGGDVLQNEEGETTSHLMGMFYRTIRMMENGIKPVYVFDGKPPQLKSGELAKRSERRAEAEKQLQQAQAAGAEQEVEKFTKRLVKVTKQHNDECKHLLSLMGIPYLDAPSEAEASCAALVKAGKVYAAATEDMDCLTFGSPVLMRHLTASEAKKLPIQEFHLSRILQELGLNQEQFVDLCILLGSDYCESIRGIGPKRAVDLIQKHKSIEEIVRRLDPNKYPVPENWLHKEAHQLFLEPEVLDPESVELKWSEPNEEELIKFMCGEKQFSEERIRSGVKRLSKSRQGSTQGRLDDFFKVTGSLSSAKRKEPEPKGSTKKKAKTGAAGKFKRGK
Thioredoxin reductase 1, cytoplasmic (Rattus norvegicus), sequence (O89049 whole entry, looked up): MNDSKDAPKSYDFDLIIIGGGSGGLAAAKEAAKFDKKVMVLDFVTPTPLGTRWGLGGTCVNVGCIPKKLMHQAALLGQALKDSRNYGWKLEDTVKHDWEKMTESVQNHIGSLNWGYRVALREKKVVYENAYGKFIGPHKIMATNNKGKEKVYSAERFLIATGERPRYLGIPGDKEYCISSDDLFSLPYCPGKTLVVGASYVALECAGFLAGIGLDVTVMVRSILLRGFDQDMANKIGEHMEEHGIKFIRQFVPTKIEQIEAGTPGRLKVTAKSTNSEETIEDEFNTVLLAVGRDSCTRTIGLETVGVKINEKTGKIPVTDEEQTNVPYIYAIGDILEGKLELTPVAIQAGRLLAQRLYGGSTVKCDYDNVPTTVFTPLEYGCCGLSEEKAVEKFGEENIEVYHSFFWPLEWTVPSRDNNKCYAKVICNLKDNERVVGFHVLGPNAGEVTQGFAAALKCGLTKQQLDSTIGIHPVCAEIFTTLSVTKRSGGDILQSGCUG
Tumor susceptibility gene 101 protein (Homo sapiens), sequence (Q99816 whole entry, looked up, the tested form may be a part): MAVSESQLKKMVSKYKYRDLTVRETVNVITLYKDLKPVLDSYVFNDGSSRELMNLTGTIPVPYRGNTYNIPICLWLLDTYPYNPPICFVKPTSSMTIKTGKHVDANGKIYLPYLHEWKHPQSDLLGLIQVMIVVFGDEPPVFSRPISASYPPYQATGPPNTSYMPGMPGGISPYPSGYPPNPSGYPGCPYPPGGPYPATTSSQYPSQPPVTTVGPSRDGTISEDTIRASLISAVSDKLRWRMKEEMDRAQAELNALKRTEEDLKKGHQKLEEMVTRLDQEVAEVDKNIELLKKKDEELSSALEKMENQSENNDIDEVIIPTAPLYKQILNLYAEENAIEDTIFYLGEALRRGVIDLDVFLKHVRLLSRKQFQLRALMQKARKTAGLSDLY
Ubiquitin carboxyl-terminal hydrolase 2 (Homo sapiens), sequence (O75604 whole entry, looked up): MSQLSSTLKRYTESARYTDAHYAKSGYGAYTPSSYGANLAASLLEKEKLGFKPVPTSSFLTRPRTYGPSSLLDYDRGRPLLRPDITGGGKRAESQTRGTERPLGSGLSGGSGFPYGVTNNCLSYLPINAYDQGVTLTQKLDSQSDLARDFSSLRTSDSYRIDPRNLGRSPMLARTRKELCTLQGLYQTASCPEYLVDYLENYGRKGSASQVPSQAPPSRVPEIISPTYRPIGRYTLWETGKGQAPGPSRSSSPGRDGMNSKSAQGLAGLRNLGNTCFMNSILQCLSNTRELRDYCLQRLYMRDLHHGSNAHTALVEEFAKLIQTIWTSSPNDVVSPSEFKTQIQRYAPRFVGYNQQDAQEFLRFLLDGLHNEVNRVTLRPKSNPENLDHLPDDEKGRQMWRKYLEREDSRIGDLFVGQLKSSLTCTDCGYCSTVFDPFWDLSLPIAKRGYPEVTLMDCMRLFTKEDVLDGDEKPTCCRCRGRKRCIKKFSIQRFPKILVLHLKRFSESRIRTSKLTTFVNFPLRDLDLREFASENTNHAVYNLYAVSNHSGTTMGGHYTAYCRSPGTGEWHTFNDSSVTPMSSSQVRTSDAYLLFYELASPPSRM
ATP-dependent 6-phosphofructokinase (Trypanosoma brucei brucei), sequence (O15648 whole entry, looked up): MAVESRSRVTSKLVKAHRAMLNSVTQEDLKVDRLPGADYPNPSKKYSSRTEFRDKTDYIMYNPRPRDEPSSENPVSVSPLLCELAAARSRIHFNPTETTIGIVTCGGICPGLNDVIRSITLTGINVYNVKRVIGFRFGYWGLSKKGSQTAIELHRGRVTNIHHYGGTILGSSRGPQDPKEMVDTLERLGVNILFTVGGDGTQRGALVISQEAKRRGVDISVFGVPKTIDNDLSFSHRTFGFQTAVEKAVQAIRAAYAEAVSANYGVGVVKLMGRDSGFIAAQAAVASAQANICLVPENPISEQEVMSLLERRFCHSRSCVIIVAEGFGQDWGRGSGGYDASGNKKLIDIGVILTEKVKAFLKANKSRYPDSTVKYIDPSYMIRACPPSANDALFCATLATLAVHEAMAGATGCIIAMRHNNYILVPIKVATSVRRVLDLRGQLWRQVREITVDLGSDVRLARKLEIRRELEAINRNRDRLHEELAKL
Methanococcus maripaludis chaperonin (MmCpn), sequence (Q6LX38 1-543): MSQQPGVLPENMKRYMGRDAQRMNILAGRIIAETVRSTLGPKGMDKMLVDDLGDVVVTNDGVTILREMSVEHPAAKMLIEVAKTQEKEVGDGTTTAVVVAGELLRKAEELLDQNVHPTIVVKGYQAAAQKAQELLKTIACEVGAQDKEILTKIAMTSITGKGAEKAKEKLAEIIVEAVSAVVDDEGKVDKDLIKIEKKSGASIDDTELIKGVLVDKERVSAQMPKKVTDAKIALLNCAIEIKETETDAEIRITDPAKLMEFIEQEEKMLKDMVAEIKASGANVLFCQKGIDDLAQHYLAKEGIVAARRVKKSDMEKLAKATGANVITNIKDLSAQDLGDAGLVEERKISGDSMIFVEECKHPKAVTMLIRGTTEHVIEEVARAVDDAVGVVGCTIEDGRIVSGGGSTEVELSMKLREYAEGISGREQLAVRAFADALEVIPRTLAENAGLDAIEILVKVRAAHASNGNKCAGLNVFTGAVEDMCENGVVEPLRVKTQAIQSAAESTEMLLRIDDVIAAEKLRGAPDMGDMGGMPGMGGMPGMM
M-phase phosphoprotein 8 (Homo sapiens), sequence (Q99549 whole entry, looked up): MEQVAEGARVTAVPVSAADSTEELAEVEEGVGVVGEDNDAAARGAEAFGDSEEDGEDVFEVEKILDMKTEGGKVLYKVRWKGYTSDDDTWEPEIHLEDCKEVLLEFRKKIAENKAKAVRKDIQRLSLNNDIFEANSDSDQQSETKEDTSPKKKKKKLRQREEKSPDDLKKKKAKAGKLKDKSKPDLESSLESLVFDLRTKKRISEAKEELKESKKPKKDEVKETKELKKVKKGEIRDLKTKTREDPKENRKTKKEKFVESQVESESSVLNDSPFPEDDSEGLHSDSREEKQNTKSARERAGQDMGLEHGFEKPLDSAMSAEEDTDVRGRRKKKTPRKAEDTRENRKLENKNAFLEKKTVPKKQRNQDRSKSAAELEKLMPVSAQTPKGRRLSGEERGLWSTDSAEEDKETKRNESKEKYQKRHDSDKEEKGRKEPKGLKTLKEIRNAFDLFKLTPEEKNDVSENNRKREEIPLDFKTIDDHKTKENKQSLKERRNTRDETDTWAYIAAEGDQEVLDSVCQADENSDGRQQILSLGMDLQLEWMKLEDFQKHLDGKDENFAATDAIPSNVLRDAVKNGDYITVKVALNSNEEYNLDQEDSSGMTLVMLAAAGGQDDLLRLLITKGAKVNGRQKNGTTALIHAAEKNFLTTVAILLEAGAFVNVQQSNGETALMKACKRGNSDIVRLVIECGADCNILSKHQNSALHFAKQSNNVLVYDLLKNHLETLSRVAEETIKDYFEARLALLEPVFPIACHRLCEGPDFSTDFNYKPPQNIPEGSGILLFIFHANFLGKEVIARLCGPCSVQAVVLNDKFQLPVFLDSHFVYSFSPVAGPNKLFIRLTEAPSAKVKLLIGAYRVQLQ
Beta-2 adrenergic receptor (Homo sapiens), sequence (P07550 whole entry, looked up): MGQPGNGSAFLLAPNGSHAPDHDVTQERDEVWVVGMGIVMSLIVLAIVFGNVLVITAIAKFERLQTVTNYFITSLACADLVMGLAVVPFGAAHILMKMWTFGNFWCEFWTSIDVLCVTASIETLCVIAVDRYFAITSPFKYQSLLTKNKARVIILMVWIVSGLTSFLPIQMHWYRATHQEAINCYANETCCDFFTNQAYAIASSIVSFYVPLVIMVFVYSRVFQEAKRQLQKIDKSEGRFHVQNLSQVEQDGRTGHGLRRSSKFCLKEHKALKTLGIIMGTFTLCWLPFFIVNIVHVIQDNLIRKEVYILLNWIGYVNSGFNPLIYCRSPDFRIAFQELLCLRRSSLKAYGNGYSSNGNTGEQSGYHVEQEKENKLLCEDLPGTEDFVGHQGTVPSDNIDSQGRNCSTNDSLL

With `NCCCCCC(=O)O`, the Potency result in assay [1], in assay [2], in [4], in assay [6], in [7] and in assay [9] was “inactive” each time. Besides, the Potency entry in assay [10], in [11], in assay [15], in assay [16] and in assay [17] was “inactive” each time. In addition, the outcome in assay [3], in [5], in [8], in assay [12], in assay [13] and in assay [14] was inactive.

Consider `O=c1[nH]cc(F)c(=O)[nH]1`, for which the Potency result in assay [1], in [2], in [4], in assay [9], in assay [11] and in [18] was “inactive” in each case. Besides, the Potency result in assay [15], in assay [16] and in assay [17] was “inactive” throughout. Further, the compound was called inactive in assay [3], in [5], in assay [8], in [12], in assay [13] and in [14].

For `Clc1ccc(C(c2ccccc2Cl)C(Cl)Cl)cc1` (configuration not stated), the Potency result in [1], in assay [2], in [4], in assay [7], in assay [10] and in assay [11] was “inactive” in each case. Besides, the Potency entry in assay [15], in [16] and in assay [17] was “inactive” each time. In addition, the compound was classed as inactive in assay [3], in assay [5], in [8], in assay [12], in [13] and in assay [14].

Turning to `CC(C)NCC(O)COc1ccc(CCOCC2CC2)cc1` (configuration not stated), the Potency entry in [1], in assay [2], in [4], in assay [6], in assay [9] and in assay [10] was “inactive” each time. Further, the Potency result in assay [11], in assay [18], in assay [15], in assay [16] and in [17] was “inactive” throughout. The call in assay [3], in assay [8], in [12] and in assay [13] was inactive.

As for `Cc1ccccc1N1C(=O)c2cc(S(N)(=O)=O)c(Cl)cc2NC1C` (configuration not stated), the Potency entry in assay [1], in [2], in assay [4], in assay [6], in [7] and in assay [9] was “inactive” each time. Besides, the Potency entry in assay [10], in assay [11], in assay [15], in assay [16] and in assay [17] was “inactive” in each case. For the same compound, the outcome in assay [3], in assay [5], in assay [8], in [12], in [13] and in assay [14] was inactive.

As for `COc1cc2nc(N(C)CCCNC(=O)C3CCCO3)nc(N)c2cc1OC` (configuration not stated), the Potency entry in assay [1], in assay [2], in assay [4], in assay [9], in assay [10] and in [11] was “inactive” in each case. The Potency entry in assay [18], in [15], in assay [16] and in [17] was “inactive” throughout. The outcome in [3], in [5], in assay [8] and in [12] was inactive.

Take `CCc1cccc2c3c([nH]c12)C(CC)(CC(=O)O)OCC3` (configuration not stated): the Potency result in [1], in [2], in assay [4], in assay [7], in assay [9] and in assay [10] was “inactive” in each case. The Potency entry in [11], in assay [18], in assay [15], in assay [16] and in [17] was “inactive” throughout. Besides, the result in assay [3], in [5], in assay [8], in assay [12], in assay [13] and in [14] was inactive.

`CS(=O)(=O)Nc1ccc([N+](=O)[O-])cc1Oc1ccccc1`: the Potency result in [1], in assay [2], in [4], in [7], in [9] and in assay [11] was “inactive” in each case. The Potency entry in assay [18], in [15], in [16] and in assay [17] was “inactive” throughout. For the same compound, the outcome in [3], in [5], in assay [8], in [12], in assay [13] and in assay [14] was inactive. In addition, the Potency in assay [19] was 8.91 µM (active).
